Experimental data published in article PMC4336329 (PLoS ONE, 2015).
The whole screen tested about 310,000 compounds, of which about 14,000 (4.5%) showed an effect of 50% or more. Effects have a minus sign here. Only a selection was taken, and strong results are over-represented in it overall.

Target: human ether-à-go-go-related gene (hERG) potassium channel (human, UniProt Q12809)
Assay: primary screen, population patch clamp on CHO cells stably expressing hERG; higher = less effect of the substance
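Further: peak tail current of the secondary pulse compared with the same well before compound.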

human ether-à-go-go-related gene (hERG) potassium channel, sequence (Q12809 whole entry, looked up): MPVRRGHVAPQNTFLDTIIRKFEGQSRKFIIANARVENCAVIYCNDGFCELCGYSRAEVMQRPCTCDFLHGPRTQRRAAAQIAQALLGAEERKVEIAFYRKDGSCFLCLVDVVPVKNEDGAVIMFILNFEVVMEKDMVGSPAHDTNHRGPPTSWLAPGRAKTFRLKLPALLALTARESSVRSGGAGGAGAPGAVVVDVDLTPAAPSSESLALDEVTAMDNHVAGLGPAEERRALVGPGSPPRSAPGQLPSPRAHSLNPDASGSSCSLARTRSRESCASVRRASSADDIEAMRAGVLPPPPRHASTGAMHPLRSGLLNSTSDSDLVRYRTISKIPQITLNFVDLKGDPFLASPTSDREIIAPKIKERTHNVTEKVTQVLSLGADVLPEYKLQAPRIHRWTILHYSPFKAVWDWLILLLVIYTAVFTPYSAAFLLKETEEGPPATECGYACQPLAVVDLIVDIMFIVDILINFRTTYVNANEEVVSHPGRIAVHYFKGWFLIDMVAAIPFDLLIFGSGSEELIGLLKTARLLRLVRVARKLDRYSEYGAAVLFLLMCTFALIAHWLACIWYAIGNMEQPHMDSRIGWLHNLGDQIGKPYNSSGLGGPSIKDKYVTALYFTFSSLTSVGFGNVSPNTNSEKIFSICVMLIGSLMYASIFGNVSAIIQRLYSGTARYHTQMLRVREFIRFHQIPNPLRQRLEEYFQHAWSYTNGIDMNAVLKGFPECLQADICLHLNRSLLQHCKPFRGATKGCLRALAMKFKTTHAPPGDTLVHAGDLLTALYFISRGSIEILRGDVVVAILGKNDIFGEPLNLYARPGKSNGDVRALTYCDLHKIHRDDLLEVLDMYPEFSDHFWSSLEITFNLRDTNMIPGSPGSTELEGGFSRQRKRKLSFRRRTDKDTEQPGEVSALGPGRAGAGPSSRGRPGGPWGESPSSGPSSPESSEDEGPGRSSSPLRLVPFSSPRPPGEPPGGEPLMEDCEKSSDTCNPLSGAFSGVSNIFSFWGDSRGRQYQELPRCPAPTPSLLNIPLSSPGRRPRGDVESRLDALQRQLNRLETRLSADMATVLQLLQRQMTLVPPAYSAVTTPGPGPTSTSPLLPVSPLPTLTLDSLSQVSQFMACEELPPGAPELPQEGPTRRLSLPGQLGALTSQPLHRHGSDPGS

| Compound | hERG current change (%, negative = inhibition) at 10uM [%] |
| --- | --- |
| CCN(CC)CCn1c(NCc2nc3ccccc3n2Cc2ccccc2)nc2ccccc21 | -2.44 |
| COc1ccc(NC(=O)CN(C)CC(=O)Nc2sc3c(c2C(N)=O)CCC3)cc1 | -79 |
| COc1cccc(NC(=O)CN(c2ccc3c(c2)OCO3)S(C)(=O)=O)c1 | 3.07 |
| COc1ccccc1C1=NCc2nnc(C)n2-c2ccc(Cl)cc21 | 3.01 |
| CCOC(=O)C1CCCN(Cc2ccc(-c3ccccc3)cc2)C1 (stereo not drawn) | -10.5 |
| Cc1sc2ncnc(N3CCC(C(=O)NNC(=O)c4ccc(F)cc4)CC3)c2c1C | -21.9 |
| O=C(O)c1ccc(Cl)c(S(=O)(=O)N(Cc2ccccc2)c2ccc(F)cc2)c1 | 13.9 |
| CNC(=O)c1cc(OCC(F)(F)F)ccc1OCC(F)(F)F | -4.26 |
| O=C1CN(C(=O)c2ccccc2F)C(c2ccc(F)cc2)c2cc(F)ccc2N1 (stereo not drawn) | -11.7 |
| Cc1ccc(NC(=O)COc2cccc(-n3cnnn3)c2)cc1[N+](=O)[O-] | -0.307 |
| CC(C)CNC(=O)CCc1nc(-c2ccccc2)no1 | 10.4 |
| Cc1cc(Nc2ccc3c(c2)OCCO3)n2ncnc2n1 | -42.7 |
| CC[n+]1c(/C=C/c2ccc(N(C)C)cc2)ccc2ccccc21.[I-] | -72.9 |
| CCOc1ccc2oc(C(=O)NCc3nc4ccccc4[nH]3)c(C)c2c1 | 10.3 |
| COc1ccccc1NC(=O)COc1ccc(Br)cc1CO | -4.58 |
| COc1ccc(CCN(C)C(=S)NC(=O)c2ccc(F)cc2Cl)cc1OC | -20.4 |
| CC(C)(C)SCCNC(=O)CN1C(=O)c2ccccc2S1(=O)=O | -5.6 |
| NNC(=O)COc1ncn(-c2ccccc2)n1 | 18 |
| CCOc1ccc(OCc2ccc(C(=O)N3CCc4ccccc4C3)o2)cc1 | -10.4 |
| CCOC(=O)C1(CCOc2ccccc2)CCN(C2Cc3ccccc3C2)CC1 | -53.4 |
| Cc1c(NC(=O)CN2CCN(c3ccc(O)cc3)CC2)c(=O)n(-c2ccccc2)n1C | 21 |

| Compound | hERG current change (%, negative = inhibition) at 10uM [%] |
| --- | --- |
| CCCC(=O)Nc1ccccc1N1CCN(C(=O)c2ccccc2)CC1 | -46 |
| Cl.O=C1CC(=C(c2ccccc2)c2ccccc2)C(=O)N1CCCCN1CCN(c2cccc(Cl)c2)CC1 | -46 |
| O=C(CN1CCN(c2ccccc2F)CC1)c1ccc(O)c(O)c1 | -70.7 |
| Cc1ccc(NC(=S)N/N=C2\CC(C)(C)Oc3ccc(O)cc32)cc1 | 12 |
| CCCCn1c(N)c(N(CC(C)C)C(=O)c2ccc(-c3ccc(Cl)cc3)o2)c(=O)[nH]c1=O | 1.07 |
| O=C(O)c1ccc(Nc2nc3c(s2)CCCC3)cc1 | -81.3 |
| COCCNC(C(=O)Nc1ccc(C)cc1[N+](=O)[O-])c1ccccc1 (stereo not drawn) | -6.29 |
| Cl.O=C(CN1CCCCC1)Nc1cccc(Cl)c1 | -28.8 |
| COC(=O)c1cc(-c2cccc([N+](=O)[O-])c2)c2c(=O)[nH]c(=O)n(C)c2n1 | 6.48 |
| Cc1ccc(Cn2nnnc2CN2CCC(NC(=O)C(C)(C)C)CC2)cc1.Cl | 0.395 |
| Nc1c(Cl)ncnc1N/N=C/c1ccc2ccccc2n1 | -11.7 |
| COc1ccc(N(CC(=O)NCc2ccc(F)cc2)S(=O)(=O)c2c(C)n[nH]c2C)cc1 | -26.5 |
| CC1CN(S(=O)(=O)c2cccc(C(=O)NCCCn3ccnc3)c2)CC(C)O1.Cl (stereo not drawn) | 6.18 |
| Cn1nccc1C(=O)N1CCC(Cc2ccccc2)CC1 | -9.69 |
| CCCCCCCNC1=CC(=O)CC(c2ccccc2)C1 (stereo not drawn) | -81.3 |
| Cc1cc(NC(=O)c2cnn3cccnc23)no1 | -0.805 |
| Cc1nccn1CCOc1ccc(Cl)cc1.O=C(O)C(=O)O | -38.4 |
| CN(CCOc1ccc(Cl)cc1)CC(=O)Nc1ccc(OC(F)F)cc1 | -71.4 |
| Cc1ccc2nc(-c3ccccc3)cc(C(=O)NCCCn3ccnc3)c2c1 | -40.7 |
| CC1CCN(CC(=O)Nc2ccccc2C(=O)NC2CC2)CC1 | -17.4 |
| CC(Oc1ccccc1)C(=O)N1CCC2(CC1)CC(=O)c1ccccc1O2 (stereo not drawn) | -65.7 |

| Compound | hERG current change (%, negative = inhibition) at 10uM [%] |
| --- | --- |
| CC(C)(C)n1nnnc1C(c1cccc(C#N)c1)N1CCCCCC1 (stereo not drawn) | -4.75 |
| Cc1ccc(C(=O)COC(=O)c2ccccc2N2C(=O)C3C4CCC(C4)C3C2=O)cc1C (stereo not drawn) | -19.2 |
| Cc1ccc(OCCCCn2ccnc2)c([N+](=O)[O-])c1 | -51.5 |
| Cn1c(=O)cc(SCC(=O)NCCCN2CCOCC2)c2ccccc21 | -2.51 |
| O=C(NNS(=O)(=O)c1ccccc1)c1cc2cc3ccccc3nc2s1 | -10.4 |
| CCOc1ccccc1-n1nnnc1SCC(=O)NCC1(N2CCOCC2)CCCCC1 | -67.7 |
| COc1ccc(CCn2c(=N)c(C(=O)NC3CCCC3)cc3c(=O)n4cccc(C)c4nc32)cc1 | -77.8 |
| CCC(C(=O)OCCN(CC)CC)c1ccccc1.O=C(O)CC(O)(CC(=O)O)C(=O)O (stereo not drawn) | 4.45 |
| CCOCCCNC(=O)Cc1ccc(-n2c(CC)nc3cccnc32)cc1 | -8.18 |
| COc1ccccc1N1CCN(C2CC(=O)N(c3ccccc3)C2=O)CC1 (stereo not drawn) | 24.1 |
| O=C(CNC(=O)c1ccccc1F)N/N=C/c1cc(Br)ccc1OCc1ccccc1 | -3.96 |
| C=CCSc1nnc(C)c(/C=C/Nc2ccc(Cl)cc2)n1 | -9.44 |
| O=C(NCc1ccccc1Cl)C1=CC=CN2CCS(=O)(=O)N=C12 | -11.1 |
| Cc1ccc(Cn2cc(/C=C/C(=O)O)c(-c3ccccc3)n2)cc1 | 6.77 |
| O=S(=O)(NCC(c1cccnc1)N1CCN(c2ccccc2F)CC1)c1cccs1 (stereo not drawn) | -60.5 |
| O=C(c1ccccc1)N1N=C(c2ccccc2O)CC1c1ccccc1 (stereo not drawn) | 6.88 |
| Nn1c(SCc2cccc(F)c2)nnc1-c1ccncc1 | -4.03 |
| O=c1[nH]c(CN2CCN(CCO)CC2)nc2ccccc12 | 21.5 |
| COc1ccc(CN2CCC(C(=O)N3CCCC(C)C3)CC2)cc1OC.O=C(O)C(=O)O (stereo not drawn) | -19.2 |
| COc1ccc(CNC(=O)Cn2ncn3cccc3c2=O)cc1 | 3.12 |
| O=C(Nc1ccccc1C(=O)NC1CC1)c1ccccc1 | 12.9 |

| Compound | hERG current change (%, negative = inhibition) at 10uM [%] |
| --- | --- |
| CCCCNC(=O)C1CCN(c2nc(C)cc(C)n2)CC1 | 17 |
| Cc1ccccc1N1CCN(Cc2nc(Cc3ccccc3)no2)CC1 | 9.18 |
| Cc1cc(Nc2ccc(Br)cc2F)n2nc(C)nc2n1 | -21.5 |
| COc1ccc2occ(C(=O)c3ccccc3)c2c1 | -15.3 |
| Br.N=C1c2ccccc2CN1NC(=O)COc1ccc(Cl)cc1 | -50.4 |
| O=[N+]([O-])c1cc(-n2cnnn2)ccc1N1CCC(Cc2ccccc2)CC1 | -54.9 |
| Cn1cc(Cl)c(C(=O)NNC(=S)NC2CCCCC2)n1 | 15.4 |
| COc1ccc(NS(=O)(=O)c2cc(NC(=O)c3ccc(=O)[nH]c3)ccc2C)cc1 | 15.1 |
| CCOC(=O)Cn1cc(C#N)c(=O)[nH]c1=O | -17.8 |
| COc1ccc(NC(=O)CC(C)CC(=O)NCc2ccccc2)c(OC)c1 (stereo not drawn) | -0.642 |
| COCCn1c(-c2ccc(Br)cc2)csc1=Nc1cccnc1 | -14.2 |
| CCOC(=O)c1cccc(Nc2ncnc3ccccc23)c1.Cl | -24.9 |
| CN1CCN(c2nnc(-c3ccc(Cl)cc3)c3ccccc23)CC1 | -45.7 |
| CN(CCOc1ccc(Cl)cc1)C(=O)c1ccc(S(=O)(=O)N2CCOCC2)cc1 | -74.9 |
| COCCC(=O)N1CCCC(C(=O)c2ccc(Oc3ccccc3)cc2)C1 (stereo not drawn) | -79.3 |
| CC(=O)c1ccccc1NS(=O)(=O)c1c(C)nn(-c2ccccc2)c1C | 3.03 |
| Cl.OC(COc1c(F)cc(Br)cc1F)CN1CCc2ccccc2C1 (stereo not drawn) | -72.2 |
| O=C(Nc1cccc(-n2cnnn2)c1)c1cc(Cl)nc(Cl)c1 | -4.24 |
| CC(C)CCNC(=O)c1ccc2c(c1)ncn2C1CCCCC1 | -42.8 |
| CC(=O)Nc1ccc2nc(-c3ccco3)[nH]c2c1 | 7.99 |
| CCOC(=O)C1C(=O)OC2(CCOC(C)(C)C2)C1C(=O)OCC (stereo not drawn) | 5.89 |
